From the supplement of paper PMC6411743 come the findings set out here.

Compound in the assay: Nc1nc2c(ncn2[C@@H]2O[C@H](COP(=O)(O)OP(=O)(O)OP(=O)(O)O)[C@@H](O)[C@H]2O)c(=O)[nH]1 [guanosine triphosphate]
Description: NP40-soluble protein abundance relative to vehicle (solubility fold change) (ratio); higher = more soluble protein in presence of GTP. The procedure:
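Solubility proteome profiling in Jurkat crude lysate. Lysate was treated with Mg-GTP (0.1-10 mM) for 10 min at room temperature and 3 min at 37 °C, then solubilised with 0.8% NP40 and benzonase, followed by ultracentrifugation. Proteins were quantified by TMT10 LC-MS/MS; the value is the NP40-soluble abundance relative to the NP40-processed vehicle, from 3 independent experiments.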

± gives the standard deviation of the averaged measurements. Of roughly 5,400 targets only a part is listed; those with the largest changes were picked by preference.

UniProt Q9NVP1, sequence (Q9NVP1 whole entry): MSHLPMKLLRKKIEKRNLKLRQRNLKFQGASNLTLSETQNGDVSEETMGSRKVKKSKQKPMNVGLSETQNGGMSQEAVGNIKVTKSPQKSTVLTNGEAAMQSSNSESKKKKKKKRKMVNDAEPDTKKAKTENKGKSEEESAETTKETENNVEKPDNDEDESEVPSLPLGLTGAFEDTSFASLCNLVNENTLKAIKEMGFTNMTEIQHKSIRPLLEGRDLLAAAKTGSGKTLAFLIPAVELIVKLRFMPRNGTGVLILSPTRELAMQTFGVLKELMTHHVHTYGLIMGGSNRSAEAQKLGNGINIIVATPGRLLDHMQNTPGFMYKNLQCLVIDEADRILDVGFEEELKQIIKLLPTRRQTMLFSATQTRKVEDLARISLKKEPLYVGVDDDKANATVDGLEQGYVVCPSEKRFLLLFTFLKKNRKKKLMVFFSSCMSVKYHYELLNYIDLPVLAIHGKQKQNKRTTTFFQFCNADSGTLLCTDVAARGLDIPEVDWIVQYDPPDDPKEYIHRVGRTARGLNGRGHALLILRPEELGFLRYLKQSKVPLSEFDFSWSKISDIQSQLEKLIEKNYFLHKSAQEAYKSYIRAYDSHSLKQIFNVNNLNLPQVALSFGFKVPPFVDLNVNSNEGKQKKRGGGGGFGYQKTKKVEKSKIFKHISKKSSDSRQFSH
UniProt Q9BTT4, sequence (Q9BTT4 whole entry): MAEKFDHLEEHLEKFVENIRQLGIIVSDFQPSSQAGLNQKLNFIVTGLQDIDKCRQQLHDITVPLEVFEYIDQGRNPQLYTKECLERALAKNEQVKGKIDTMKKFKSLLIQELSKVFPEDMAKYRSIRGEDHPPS
UniProt Q9Y217, sequence (Q9Y217 whole entry): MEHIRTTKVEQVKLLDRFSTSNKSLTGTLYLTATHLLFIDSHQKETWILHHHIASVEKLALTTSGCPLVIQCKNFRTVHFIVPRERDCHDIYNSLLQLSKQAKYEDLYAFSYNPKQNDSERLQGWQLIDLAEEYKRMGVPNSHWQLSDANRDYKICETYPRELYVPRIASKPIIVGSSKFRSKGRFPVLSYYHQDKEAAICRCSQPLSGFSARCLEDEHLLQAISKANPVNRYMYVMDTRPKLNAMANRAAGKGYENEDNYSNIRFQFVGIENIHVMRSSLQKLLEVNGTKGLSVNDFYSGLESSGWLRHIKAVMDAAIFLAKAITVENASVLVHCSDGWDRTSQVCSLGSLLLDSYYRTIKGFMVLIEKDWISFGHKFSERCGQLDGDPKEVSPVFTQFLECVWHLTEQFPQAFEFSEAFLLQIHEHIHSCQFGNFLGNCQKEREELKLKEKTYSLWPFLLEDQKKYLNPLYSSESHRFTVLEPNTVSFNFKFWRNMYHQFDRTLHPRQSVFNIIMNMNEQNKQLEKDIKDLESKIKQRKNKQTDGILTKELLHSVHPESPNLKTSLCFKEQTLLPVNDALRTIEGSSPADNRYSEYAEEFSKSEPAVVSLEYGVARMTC
UniProt Q96HS1, sequence (Q96HS1 whole entry): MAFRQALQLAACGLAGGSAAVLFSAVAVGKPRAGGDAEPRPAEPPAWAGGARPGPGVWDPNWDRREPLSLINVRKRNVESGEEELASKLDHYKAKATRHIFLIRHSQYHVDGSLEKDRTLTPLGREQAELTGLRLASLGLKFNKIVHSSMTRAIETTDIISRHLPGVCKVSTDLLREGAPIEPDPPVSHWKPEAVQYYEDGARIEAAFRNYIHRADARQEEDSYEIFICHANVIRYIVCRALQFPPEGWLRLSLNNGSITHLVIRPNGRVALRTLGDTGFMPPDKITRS
UniProt Q9BW83, sequence (Q9BW83 whole entry): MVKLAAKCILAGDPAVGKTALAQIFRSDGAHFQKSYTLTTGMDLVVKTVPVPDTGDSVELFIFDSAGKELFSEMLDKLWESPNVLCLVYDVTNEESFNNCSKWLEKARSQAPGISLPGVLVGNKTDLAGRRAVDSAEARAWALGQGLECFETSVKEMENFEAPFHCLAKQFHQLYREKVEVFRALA

On to DDX18 (UniProt Q9NVP1), for which the NP40-soluble protein abundance came out at 1.084 ± 0.0038 (concentration: 0.1mM); 1.11 ± 0.024 (concentration: 0.5mM); 1.08 ± 0.021 (concentration: 1mM); 1.2 ± 0.071 (concentration: 2mM); 1.42 ± 0.057 (concentration: 4mM); 1.55 ± 0.061 (concentration: 6mM). The NP40-soluble protein abundance reads like this: (concentration: 8mM) 1.69 ± 0.043; (concentration: 10mM) 1.94 ± 0.066.

For the target UniProt Q9BW83|Q9BW83-2, the NP40-soluble protein abundance (concentration: 0.1mM) was 0.972 ± 0.019; the NP40-soluble protein abundance (concentration: 0.5mM) worked out at 1.05 ± 0.059; the NP40-soluble protein abundance (concentration: 1mM) was determined as 0.971 ± 0.02; the NP40-soluble protein abundance (concentration: 2mM) came out at 0.958 ± 0.013; the NP40-soluble protein abundance (concentration: 4mM) was found to be 0.911 ± 0.036; the NP40-soluble protein abundance (concentration: 6mM) was determined as 0.95 ± 0.018. Moreover, the NP40-soluble protein abundance by setting is: (concentration: 8mM) 0.916 ± 0.016; (concentration: 10mM) 0.944 ± 0.0068.

Turning to MTMR6 (UniProt Q9Y217), the NP40-soluble protein abundance runs as follows: (concentration: 0.1mM) 1.068 ± 0.0063; (concentration: 0.5mM) 1.02 ± 0.027; (concentration: 1mM) 0.967 ± 0.016; (concentration: 2mM) 0.969 ± 0.01; (concentration: 4mM) 0.93 ± 0.031; (concentration: 6mM) 0.907 ± 0.0098. The NP40-soluble protein abundance (concentration: 8mM) stood at 0.947 ± 0.034 and the NP40-soluble protein abundance (concentration: 10mM) amounted to 0.913 ± 0.042.

Regarding MED10 (UniProt Q9BTT4), the NP40-soluble protein abundance was 1.01 ± 0.2 (concentration: 0.1mM); 1.03 ± 0.098 (concentration: 0.5mM); 0.973 ± 0.028 (concentration: 1mM); 1.07 ± 0.11 (concentration: 2mM); 0.95 ± 0.094 (concentration: 4mM); 1.08 ± 0.05 (concentration: 6mM). Further, the NP40-soluble protein abundance was determined as 0.968 ± 0.092 (concentration: 8mM) and 1.07 ± 0.038 (concentration: 10mM).

Regarding PGAM5 (UniProt Q96HS1), the NP40-soluble protein abundance (concentration: 0.1mM) worked out at 1.03 ± 0.034; the NP40-soluble protein abundance (concentration: 0.5mM) is 1.09 ± 0.073; the NP40-soluble protein abundance (concentration: 1mM) was 1.18 ± 0.14; the NP40-soluble protein abundance (concentration: 2mM) was 1.4 ± 0.26; the NP40-soluble protein abundance (concentration: 4mM) came out at 1.67 ± 0.38; the NP40-soluble protein abundance (concentration: 6mM) amounted to 1.79 ± 0.45. In addition, the NP40-soluble protein abundance came out at 1.86 ± 0.4 (concentration: 8mM) and 1.95 ± 0.47 (concentration: 10mM).
